# Screens as filed in PubChem.
# Hits are enriched below; roughly 10% of the tested compounds scored in any of these assays.
# Luciferase inh = Photinus pyralis luciferase inhibition; P08659; 76,000 compounds, 2.5% hits; Potency, µM (doses to about 115 µM), hits mostly inhibitors; purified P. pyralis luciferase, luminescence, biochemical; further: on the % scale 0 is the no-effect control and ±100 the full control effect; nearly all actives have a fitted effect of over 65% in size
# Target sequence (P08659 whole entry, looked up): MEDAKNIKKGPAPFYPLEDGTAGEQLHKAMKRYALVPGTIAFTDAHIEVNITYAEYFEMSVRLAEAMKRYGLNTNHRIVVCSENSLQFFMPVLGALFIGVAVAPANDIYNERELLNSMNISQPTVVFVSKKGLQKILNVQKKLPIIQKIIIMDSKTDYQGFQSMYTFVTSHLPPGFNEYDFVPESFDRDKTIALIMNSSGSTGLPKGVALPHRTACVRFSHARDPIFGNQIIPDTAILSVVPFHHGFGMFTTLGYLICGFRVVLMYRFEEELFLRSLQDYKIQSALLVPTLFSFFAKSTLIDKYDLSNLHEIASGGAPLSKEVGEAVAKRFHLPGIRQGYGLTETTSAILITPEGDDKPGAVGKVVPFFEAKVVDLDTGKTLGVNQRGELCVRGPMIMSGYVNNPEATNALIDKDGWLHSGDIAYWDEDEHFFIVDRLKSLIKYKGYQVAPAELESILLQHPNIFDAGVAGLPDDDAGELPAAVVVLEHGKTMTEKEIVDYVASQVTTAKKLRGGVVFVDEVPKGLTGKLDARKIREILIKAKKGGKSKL
#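 Purified P. pyralis luciferase (10nM final) in 50mM Tris acetate pH 7.5, 10mM Mg acetate, 0.01% Tween-20, 0.05% BSA with 10uM D-luciferin and 10uM ATP. Compounds titrated qHTS. Luminescence imaged on CCD.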
# GPT2 inhibitor = GPT2 alanine aminotransferase inhibition; 100,000 compounds, 0.25% hits; Recombinant GPT2, coupled pyruvate oxidase/HRP Amplex Red fluorescence; Potency, µM (titrated, usually from 57.7 µM), for inactives: at the top dose activity change, negative = inhibition, actives largely listed as inhibitors; further: on the % scale 0 is the no-effect control and ±100 the full control effect; nearly all actives have a fitted effect of over 60% in size
#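 Fluorescence read-out: pyruvate from GPT2 turnover coupled to pyruvate oxidase, HRP and Amplex Red (0.2mM ThPP, 0.2U/mL PO and HRP, 50uM Amplex final). Substrates 250uM a-KG, 2mM L-alanine; enzyme 10ng/uL; 30 min RT.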
# HEK cytotox = cytotoxic compounds in HEK 293 cells. HEK 293 viability, ATP luminescence (CellTiter-Glo), 48-72 h. Potency, µM (series often up to 115 µM), for the others: top-dose activity change, negative = cytotoxicity, hits mostly inhibitors. 94,000 compounds, 6.6% hits. AID 1345083; further: on the % scale 0 is the no-effect control and ±100 the full control effect; nearly all actives have a fitted effect of over 60% in size
#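 Cells seeded first (HEK 293, 250 cells/well), then compound added by pintool. Incubation ran 48 or 72 hr at 37 degree Celsius. CellTiter-Glo was added and luminescence imaged after 10 min at room temperature.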
# NIH3T3 tox = cytotoxic compounds in NIH 3T3 cells | 94,000 compounds, 4.3% hits | Potency, µM (doses to about 96.7 µM), without a hit: top-dose activity change, negative = cytotoxicity, actives largely listed as inhibitors | NIH 3T3 viability, CellTiter-Glo ATP luminescence, 48-72 h; further: on the % scale 0 is the no-effect control and ±100 the full control effect; nearly all actives have a fitted effect of over 55% in size
#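 NIH 3T3 cells at 400 cells/well received 23 nL of compound by pintool and were incubated 48 or 72 h at 37 °C. Viability was read as ATP-coupled CellTiter-Glo luminescence.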
# hNpr1 antagonist = human Npr1 receptor antagonism | P16066 | HEK293 hNpr1 GloSensor cGMP, ANP-stimulated luminescence | Potency, µM (doses to about 46.3 µM), without a hit: top-dose activity change, negative = inhibition, most hits filed as inhibitors | 76,000 compounds, 1.6% hits | AID 1347048; calls by dose curve; further: on the % scale 0 is the no-effect control and ±100 the full control effect; nearly all actives have a fitted effect of over 60% in size
#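 HEK293 cells stably expressing human Npr1 and cGMP GloSensor pGS-40F, loaded 2 h with 2% GloSensor reagent, given compound 30 min at room temperature. Luminescence read before and 20 min after 0.1 nM hNppA.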
# NPR1 antag cnf = hNpr1 antagonism, confirmation assay; shares compounds with hNpr1 antagonist; HEK293 hNpr1 cGMP GloSensor luminescence, ANP-stimulated; 1,400 compounds, 76% hits; Potency, µM (highest dose often 57.6 µM), for inactives: top-dose activity change, negative = inhibition, actives largely listed as inhibitors; calls by dose curve; further: nearly all actives have a fitted effect of over 70% in size
# NPR2 antag = antagonizes human Npr2, subtype selectivity check | AID 1347046 | Potency, µM (series often up to 57.6 µM), without a hit: top-dose activity change, negative = inhibition, hits mostly inhibitors | shares compounds with hNpr1 antagonist | HEK293 hNpr2 GloSensor cGMP luminescence, CNP-stimulated | 1,400 compounds, 67% hits; calls by dose curve; further: nearly all actives have a fitted effect of over 70% in size
# FLuc counter = counter-screen for Npr1 antagonists: firefly luciferase inhibitors; shares compounds with hNpr1 antagonist; purified FLuc enzyme, luminescence, Km substrate; Potency, µM (titrated, usually from 57.6 µM), inactives show at the top dose activity change, negative = inhibition, hits mostly inhibitors; 1,400 compounds, 0.7% hits; AID 1347047; further: series mostly up to about 58 µM; 0% is about no effect
# GloSensor ctrl = reduces cGMP signal in GloSensor control cells; shares compounds with hNpr1 antagonist; HEK293 GloSensor cGMP, SNP-stimulated, luminescence; Potency, µM (top dose mostly 57.6 µM), without a hit: at the highest dose activity change, negative = inhibition, actives largely listed as inhibitors; 1,400 compounds, 69% hits; calls by dose curve; further: on the % scale 0 is the no-effect control and ±100 the full control effect; nearly all actives have a fitted effect of over 70% in size
# * = called active by the depositor; i = inactive; ? = inconclusive; nt = no result shown; [ ] = remark or other dose. Unless noted, the call rests on the fitted dose curve; in most records, active means well fitted curve in the direction sought with a large enough effect; inconclusive means small, poorly fitted or top-dose-only effect, or another doubt; inactive means no such curve, though single readings can be large; an effect the other way counts as inactive or inconclusive. Potency means the concentration at half of the fitted maximal effect.
SMILES,Luciferase inh,GPT2 inhibitor,HEK cytotox,NIH3T3 tox,hNpr1 antagonist,NPR1 antag cnf,NPR2 antag,FLuc counter,GloSensor ctrl
N#Cc1cccc(C(=O)N2CCC(n3cc(-c4nc(-c5ccccc5)no4)nn3)C2)c1 (centres undefined),?,5%,?,?,-27%,nt,nt,nt,nt
O=C(c1ccc(Cl)cc1)N1CCC(n2cc(-c3nc(-c4ccccc4)no3)nn2)CC1,i,4%,?,?,16µM*,22µM*,22µM*,-19%,22µM*
Cc1ccccc1Oc1c(CCC(=O)NCC2CC2)c(C)nn1-c1ccc(F)cc1,i,i,?,25µM*,?,?,?,3%,?
COc1ccc(CCC(=O)N2CCC(Cc3nc(-c4ccccc4)no3)CC2)cc1,i,i,35µM*,?,10µM*,12µM*,15µM*,2%,12µM*
COc1ccc(OC)c(NC(=O)N2CCCN(C)c3ccccc32)c1,i,i,?,?,?,?,12µM*,0%,-2%
Cc1ccc(OCc2nc(C3CCCCN3C(=O)CCCc3nc(-c4ccc(C)cc4)no3)no2)cc1 (centres undefined),nt,-6%,?,?,nt,nt,nt,nt,nt
COc1ccc(CN2Cc3[nH]nc(-c4ccccc4)c3CC2=O)cc1,i,-13%[88.5 µM],i,?,-1%[70.6 µM],nt,nt,nt,nt
O=C(Nc1ccccc1)O[C@@H]1CO[C@H]2[C@@H]1OC[C@@H]2NC(=O)c1ccc2c(c1)OCO2,i,i,?,?,32µM*,?,?,-11%[86.2 µM],?
Cc1ccc(NC(=O)C2CCN(c3cc(C(F)(F)F)ncn3)CC2)cc1F,i,i,?,?,5µM*,6.9µM*,11µM*,5%,6.1µM*
Cc1ccc(CN2CCC[C@H]2C(=O)N2CCCCCCNC(=O)CC2)s1,i,4%,-6%,-14%,-11%,nt,nt,nt,nt
CC(C)Oc1ccc(CNC(=O)c2cc3n(n2)CC(c2ccc(Cl)cc2)OC3)cc1 (centres undefined),i,?,?,?,?,?,-22%,2%,-25%
O=C(Nc1ccc(F)c(Cl)c1)C1=NO[C@@H]2CN(Cc3cccnc3)C[C@H]12,i,5%[88.5 µM],?,?,28µM*,35µM*,35µM*,-3%[86.2 µM],31µM*
COc1ccc(CC(=O)N2CCC(Cc3nc(-c4ccc(F)cc4)no3)CC2)cc1OC,i,i,?,?,7.1µM*,3.1µM*,9.7µM*,1%,6.1µM*
COc1ccc(CN2CCC3(CC2)CN[S+](=O)([O-])c2ccccc2N3)cc1,i,i,?,-23%,0%,nt,nt,nt,nt
CN(Cc1cccnc1)c1nc2c(c(=O)[nH]1)CCN(Cc1ccc3[nH]ccc3c1)CC2,i,i,-1%,-7%,1%,nt,nt,nt,nt
Cc1cccc(CN2CCc3c(cc(C(=O)O)n3C)C2)c1,i,3%,-2%,-27%,-1%,nt,nt,nt,nt
